# Measured values reported in PubChem BioAssay AID1220 (Sanford-Burnham Center for Chemical Genomics, 2008).
# Screen size: about 190,000 compounds; about 1,300 (0.68%) were called active. The sample holds actives, similar compounds and a random draw of the others, so the mix is not that of the screen. A number with no mark means an inactive call. Rule as the data show it: active = inhibition above about 50%; inactive = the rest.
# Biological target: Mannose-6-phosphate isomerase (Homo sapiens) (UniProt P34949)
# Sequence (P34949 whole entry, looked up): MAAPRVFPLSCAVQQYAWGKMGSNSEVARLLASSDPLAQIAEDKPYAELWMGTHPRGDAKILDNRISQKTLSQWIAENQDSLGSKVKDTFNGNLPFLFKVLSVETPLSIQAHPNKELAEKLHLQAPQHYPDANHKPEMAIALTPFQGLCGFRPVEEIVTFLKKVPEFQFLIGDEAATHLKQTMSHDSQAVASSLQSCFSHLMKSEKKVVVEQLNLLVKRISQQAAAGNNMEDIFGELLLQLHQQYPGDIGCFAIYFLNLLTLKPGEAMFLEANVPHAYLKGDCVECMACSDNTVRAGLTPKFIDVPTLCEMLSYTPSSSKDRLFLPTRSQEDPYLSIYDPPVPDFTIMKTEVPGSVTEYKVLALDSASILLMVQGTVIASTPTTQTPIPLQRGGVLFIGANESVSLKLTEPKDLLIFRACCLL
# Assay: MPI inhibition at elevated mannose 6-phosphate – biochemical, fluorescence intensity, high mannose 6-phosphate, primary screen (AID 1220)
# Details: recombinant PMI enzyme, coupled fluorescence intensity; at 20 µM; hits give high values
row,Structure (SMILES),inhibition
1,CCOC(=O)c1c(C)[nH]c2c1-c1ccccc1C(=O)C2=O,62.9% (active)
2,O=C(Cn1nc(C(F)(F)F)c2c1CCC2)N1CCN(c2ccccc2)CC1,9.9%
3,c1ccn2c(Cc3nnc4ccccn34)nnc2c1,-7.1%
4,CCOc1c(O)ccc(C2NC(=O)NC(C)=C2C(=O)OC)c1[N+](=O)[O-] (centres undefined),50.9% (active)
5,CC1CCCN(c2cc(N(C)CCO)c([N+](=O)[O-])c3nonc23)C1 (centres undefined),18%
6,CCOC(=O)N1CCN(C(=O)C2CCN(CC3CCCCC3)CC2)CC1,-10.5%
7,CC1(C)CC(=O)C2=C(C1)NC(=O)NC2c1ccccc1 (centres undefined),-2.6%
8,CC(=O)NC(Cc1ccccc1)c1ccc2c(c1)OCCCO2 (centres undefined),4.4%
9,CCOc1ccc(NC(=O)c2ccc(NC(=S)NC3CC3)cc2)cc1,12.4%
10,CCc1ccc(C(=O)CN2C(=O)C(C)N(c3ccc(C)cc3)C2=O)cc1 (centres undefined),4.9%
11,Cn1c(C(=O)NC2CC2)cc2c(=O)n(C)c3ccccc3c21,0%
12,Cc1nn(-c2ccc(Cl)cc2)c(N)c1C(O)(CSc1nccn1C)C(F)(F)F (centres undefined),10.3%
13,Cc1cc(O)cc(O)c1C(=O)Cc1ccccc1,-2.6%
14,O=C(Nc1nc2ccccc2n1CCN1CCCCC1)c1ccc(Cl)cc1,-11.3%
15,N#Cc1cnc2c(-c3ccccc3)c(-c3ccccc3)nn2c1N,15.3%
16,CC(=O)Nc1ccc(NC2=C/C(=N/S(=O)(=O)c3cccs3)c3ccccc3C2=O)cc1,54.1% (active)
17,CCOC(=O)CN1C(=O)S/C(=C/c2ccc(N3CCCCC3)o2)C1=O,24.1%
18,O=C1NC(c2ccc(-c3ccccc3[N+](=O)[O-])o2)C(C(=O)c2ccccc2)C(O)(C(F)(F)F)N1 (centres undefined),50.5% (active)
19,NC(=O)C1=C[C@@H](c2ccccc2)C[C@@H](OCc2ccc(CO)cc2)O1,66% (active)
20,Nc1ccccc1C(=O)N1CCCC1,8.2%
21,Cc1csc(=Nc2cccnc2)n1Cc1ccco1,2.8%
22,CCCN(CCC)CCNC(=O)CCC(=O)Nc1ccc2nc(N3CCN(C)CC3)cc(C)c2c1,42.5%
23,O=C(O)c1cccc(N2C(=O)/C(=C/c3ccc(SCc4ccc(Cl)cc4)o3)SC2=S)c1,67.9% (active)
24,COc1ccc(-c2[nH]ncc2CNCC(C)(C)N2CCOCC2)cc1F,8.1%
25,COc1ccc(OC)c(NC(=O)NC2(C(F)(F)F)Oc3ccccc3O2)c1,58% (active)

row,Structure (SMILES),inhibition
1,CN(Cc1ccccc1)CC(O)COc1ccc(CNCCc2ccncc2)cc1 (centres undefined),-5.6%
2,Cc1ccc(N2CCN(C(=S)c3ccc(-c4cccc([N+](=O)[O-])c4)o3)CC2)cc1,26.5%
3,CCC(=O)N(CC)C1=C(O)c2ccccc2C(=O)C1=O,15.9%
4,CCOc1cc(C)cc2oc(=O)cc(-c3ccccc3)c12,6.3%
5,CC(C)C(=O)NC(NC(=O)C(C)C)c1ccc([N+](=O)[O-])cc1,-13.1%
6,COc1ccc2c(C)cc(=O)[nH]c2c1,-3%
7,O=C(CNc1cccc2ccccc12)N/N=C/c1cccc(Oc2ccccc2)c1,51.8% (active)
8,COc1ccc(/C=N/NC(=O)Cn2c(Cc3ccc(OC)c(OC)c3)nc3ccccc32)cc1OC,5.5%
9,c1ccc2c(c1)NC1(CCCCC1)n1c-2nc2ccccc21,8.3%
10,CCN1CCN(C2=CC3=CC(=C(C#N)C#N)CCC3CC2)CC1 (centres undefined),59.6% (active)
11,O=S(=O)(NCc1ccc(F)cc1)c1cccc(S(=O)(=O)N2CCOCC2)c1,-0.5%
12,COc1ccc(S(=O)(=O)NNC(=O)C2CC(c3cccnc3)=NO2)cc1 (centres undefined),-11%
13,CCOC(=O)C(NC(=O)Nc1ccc(O)cc1)(c1ccccc1)C(F)(F)F (centres undefined),50.4% (active)
14,Cc1cc(C)c2ccc(C)[n+]([O-])c2c1O,-26.8%
15,Cc1ccc2cccc(Oc3ccc([N+](=O)[O-])cc3[N+](=O)[O-])c2n1,23.3%
16,O=C(Cn1ccccc1=O)c1ccc(Cl)cc1,-5.5%
17,Cc1ccc(S(=O)(=O)N2CCC(C(=O)NCCCN3CCCCCC3)CC2)cc1,-3.9%
18,CCOc1cc(N2CCOCC2)c(OCC)cc1NC(=O)C1CCCC1,-1%
19,O=C(CCNC(=O)c1ccccc1)Oc1ccc([N+](=O)[O-])cc1,-10.4%
20,O=C(CSc1ncccc1C(=O)O)c1ccccc1,-60.9%
21,Cc1ccc(-c2[nH]c(-c3ccccc3)nc2SCC(=O)NCC2CCCO2)cc1 (centres undefined),3.3%
22,Cc1ccnc(NC(c2cccnc2)c2ccc3cccnc3c2O)c1 (centres undefined),18%
23,COc1ccc(Cl)cc1-n1c(C)ccc1C,-6.6%
24,Cc1nnc(NC(=O)C(C)Oc2ccc3c(C)cc(=O)oc3c2)s1 (centres undefined),-8.9%
